# This is a sample that favours compounds with a hit; in the whole collection about 18% have one here.
# Six1-Eya2 blk: qHTS Assay for Inhibitors of the Six1/Eya2 Interaction | AlphaScreen GST-Six1/His-Eya2 binding, biochemical; stronger effect = lower value | activity change, % (no concentration beside the values) | actives 0.56% (n = 360,000) | AID 651725, 2012; in the data active = activity change below about -65%; inconclusive = mostly about -30% to -63%
# Target sequence (O00167 whole entry, looked up): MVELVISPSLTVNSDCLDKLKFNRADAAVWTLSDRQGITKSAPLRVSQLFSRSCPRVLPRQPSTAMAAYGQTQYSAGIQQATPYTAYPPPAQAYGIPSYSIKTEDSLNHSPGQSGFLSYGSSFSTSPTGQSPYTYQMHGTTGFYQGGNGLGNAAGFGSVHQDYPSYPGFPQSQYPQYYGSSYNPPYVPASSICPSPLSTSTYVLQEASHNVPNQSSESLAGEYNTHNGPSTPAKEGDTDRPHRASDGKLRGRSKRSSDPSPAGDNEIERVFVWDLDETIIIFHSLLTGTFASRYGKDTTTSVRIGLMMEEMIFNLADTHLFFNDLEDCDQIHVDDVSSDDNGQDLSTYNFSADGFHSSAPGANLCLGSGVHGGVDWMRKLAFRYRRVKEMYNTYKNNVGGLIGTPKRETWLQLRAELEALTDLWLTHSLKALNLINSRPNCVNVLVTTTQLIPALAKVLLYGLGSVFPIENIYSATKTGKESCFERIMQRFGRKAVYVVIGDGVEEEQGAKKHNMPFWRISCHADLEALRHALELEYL
# Target sequence (Q15475 whole entry, looked up): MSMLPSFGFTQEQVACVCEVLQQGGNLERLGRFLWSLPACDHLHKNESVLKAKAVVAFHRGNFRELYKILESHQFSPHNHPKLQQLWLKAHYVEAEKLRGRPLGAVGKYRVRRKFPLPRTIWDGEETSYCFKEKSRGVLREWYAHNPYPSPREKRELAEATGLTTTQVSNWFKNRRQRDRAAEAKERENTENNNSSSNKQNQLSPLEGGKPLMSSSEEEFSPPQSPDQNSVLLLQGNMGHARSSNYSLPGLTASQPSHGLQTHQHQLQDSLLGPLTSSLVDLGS
#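 GST-Six1 + His-Eya2 (5X stock: 250/500 nM); Tris pH 8.0, 300 mM NaCl, 0.05% BSA, 0.02% Tween 20; GSH donor/Ni acceptor beads; 1 h 37 °C dark; AlphaScreen readout.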
# TDP1 cell noCPT: qHTS for Inhibitors of human tyrosyl-DNA phosphodiesterase 1 (TDP1): qHTS in cells in absence of CPT. Potency, µM (highest dose often 46.2 µM), without a hit: at the top dose activity change, negative = growth inhibition, most hits filed as inhibitors. DT40 Tdp1-/- hTDP1 cells, no CPT, ATP luminescence, 48 h. actives 15% (n = 420,000). AID 686978, 2013; also: potency is read from the fitted curve at half-maximal effect; nearly all actives have a fitted effect of over 55% in size
#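 Camptothecin absent (DMSO only). Human TDP1-complemented DT40 knockout cells, 400 cells/well, 37 °C for minimum 48 hr; ATP measured via CellTiter-Glo, 30 min dark incubation, luminescence.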
# CtBP-E1A inh: qHTS Assay for Inhibitors of the CtBP/E1A Interaction | actives 0.49% (n = 340,000) | AID 651724, 2012 | AlphaScreen GST-E1A/His-CtBP binding, 1536-well; stronger effect = lower value | activity change, % (test concentration not listed) | CtBP / adenovirus E1A interaction (AlphaScreen); in the data active = activity change below about -65%; inconclusive = mostly about -30% to -63%
#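 Steps: dispense buffer (Tris pH 8.0, NaCl 300 mM, TCEP 1 mM, BSA, Tween 20); add 5X protein mix (GST-E1A, His-CtBP, 125 nM each); pin 23 nL compound; 2 h at 37 °C, dark; add 5X beads (50 ug/mL); 1 h; read.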
# IL1B secr inh: qHTS for Inhibitors of Inflammasome Signaling: IL-1-beta AlphaLISA Primary Screen | THP-1 LPS/ATP IL-1B secretion, AlphaLISA, 16 h; stronger effect = lower value | activity change, % at 57.5 µM | actives 4.7% (n = 360,000) | AID 743279, 2014; in the data active = activity change below about -50%; inconclusive = mostly about -30% to -49%
#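 Secreted IL-1B measured by AlphaLISA bead assay after 16 h compound exposure of THP-1 cells; compounds (final up to 57.5 uM) added 1 h before LPS (250 ng/mL) and ATP (1.25 mM) stimulation; lower signal means less secretion.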
# TDP1 inh: qHTS Assay for Inhibitors of Tyrosyl-DNA Phosphodiesterase (TDP1). actives 0.28% (n = 350,000). recombinant TDP1, AlphaScreen DNA substrate cleavage. Potency, µM (titrated, usually from 130 µM), for inactives: top-dose activity change, negative = inhibition, most hits filed as inhibitors. AID 485290, 2010; also: potency is read from the fitted curve at half-maximal effect; nearly all actives have a fitted effect of over 40% in size
#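 Tdp1 1 nM final; 15 min RT w/ cpd; substrate 15 nM, 5 min; beads 10 ug/ml, 10 min; AlphaScreen read. Neg ctrl: no enzyme.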
# DT40 TDP1 CPT: qHTS for Inhibitors of human tyrosyl-DNA phosphodiesterase 1 (TDP1): qHTS in cells in presence of CPT. AID 686979, 2013. chicken DT40 Tdp1-/-;hTDP1 cells + 20 nM CPT, ATP luminescence, 48 h. Potency, µM (titrated, usually from 46.2 µM), for the others: at the top dose activity change, negative = growth inhibition, hits mostly inhibitors. actives 12% (n = 420,000); also: potency is read from the fitted curve at half-maximal effect; nearly all actives have a fitted effect of over 55% in size
#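 Chicken DT40 Tdp1-/- cells stably complemented with human TDP1 were seeded at 400 cells/well in medium containing 20 nM camptothecin, exposed to pin-transferred compounds, and grown at 37 °C for at least 48 hr. Viability was read as ATP luminescence.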
# * marks the source's active call; other numbers are inactive results; ? = inconclusive; . = no result given; ! = repeats disagree; [ ] = dose if it differs, or a comment. Unless noted, calls follow the shape of the dose curve; as a rule, active = well fitted curve in the direction sought with a large enough effect; inconclusive = small, poorly fitted or top-dose-only effect, or another doubt; inactive = no such curve, though single readings can be large; an effect the other way counts as inactive or inconclusive. % is scaled to controls: 0 for no effect and ±100 for the full control effect.
SMILES,Six1-Eya2 blk,TDP1 cell noCPT,CtBP-E1A inh,IL1B secr inh,TDP1 inh,DT40 TDP1 CPT
CC1CCN(C(=O)c2ccc(N3C(=O)C4CCC(C)CC4C3=O)cc2)CC1 (configuration not stated),5.1,-19.9%,10.4,.,0.0%,4.6%
COC(=O)c1cccc(Nc2c(-c3ccc(O)c(OC)c3)nc3nc[nH]n23)c1,.,?,.,.,0.5%,?
Cc1ccc(NC(=O)c2sc3ncnc(N4CCN(c5ccccn5)CC4)c3c2C)c(C)c1,-8.0,18.4µM*,-21.2,?,4.7%,?
COc1ccc(Oc2ccc(/C=C/C(=O)c3cccc(OC)c3)cc2[N+](=O)[O-])cc1,-4.1,7.31µM*,0.6,-3.6,5.3%,7.31µM*
CCOC(=O)N1CCN(C(=O)NC23CC4CC(CC(C4)C2)C3)CC1,-0.6,-23.1%,2.6,6.7,4.7%,-2.5%
CCOC(=O)c1ccc(NC(=O)c2cc3c(=O)n(C)c4ccccc4c3n2C)cc1,.,0.0%,.,.,1.2%,25.2%
Cc1cccc(-n2c3nc(=O)[nH]c(=O)c-3cc3ccc(Cl)cc32)c1C,.,8.2µM*,.,.,4.7%,?
COc1cc(-c2nc3sccn3c2Nc2cccc(C)c2)ccc1O,.,16.4µM*,.,.,10.9%,?
C#CCOCCOCCOCCNc1nc(N2CCN(C(=O)CCCCCCCCCCNC(=O)[C@H](CCCCN)n3cc(C)nn3)CC2)nc(N2CCN(C(=O)CCCCCCCCCCNC(=O)[C@H](CCCN=C(N)N)n3cc(C[C@@H](C)CC)nn3)CC2)n1,-13.0,11.6µM*,-22.2,-101.7*,14.2%,23.1µM*
CC(NC(=O)c1ccc(Cl)c(Cl)c1)c1ccc(-c2ccccc2)cc1 (configuration not stated),6.5,?,.,-6.1,.,?
C=CC[n+]1c(-c2ccccc2)csc1NC(C)(C)C,-27.2,-24.5%,?,-19.3,2.9%,5.3%
CC1(C(=O)Oc2ccccc2)Cc2ccccc2C(=O)O1 (configuration not stated),5.4,-14.8%,.,1.3,2.6%,-9.8%
CNC(=O)c1cccc(NC(=O)c2cc(-c3ccccc3)nc3c2cnn3C(C)C)c1,-0.8,?,-6.9,?,2.1%,?
CCCCC(=O)NC(c1cccs1)c1cc(Cl)c2cccnc2c1O (configuration not stated),?,2.59µM*,.,50.0,7.7%,3.66µM*
CCOC(=O)c1sc2nc(C)nc(NCc3ccc(Cl)cc3)c2c1C,1.6,20.6µM*,-18.7,-66.8*,.,11.6µM*
CCCCOc1ncnc2c1[nH]c1ccccc12,6.6,7.31µM*,-1.7,0.6,7.7%,10.3µM*
NC(=O)CC(NC(=O)c1cccc(Br)c1)c1ccc(NC2CCCCCCC2)c([N+](=O)[O-])c1 (configuration not stated),-13.4,16.4µM*,-10.6,-0.3,.,?
CCOc1cc(CNCc2ccccn2)cc(Cl)c1OC,-21.9,6.6%,-7.6,2.7,5.1%,0.8%
CCN1c2ccccc2NC2C1C(C(C)=O)C(=O)N2c1ccc(Cl)cc1 (configuration not stated),-27.5,16.4µM*,14.6,31.2,5.7%,20.6µM*
C=CCNC(=S)N1CCc2c([nH]c3ccccc23)C1C (configuration not stated),-24.2,-27.7%,10.2,-5.0,8.4%,-29.4%
O=C(Nc1ncccn1)C1=C(O)c2ccccc2S(=O)(=O)N1Cc1ccccc1,-7.3,4.7%,-3.4,-1.7,.,-9.5%
COc1cc(C2N(c3ccccc3)CCN2c2ccccc2)ccc1OC(C)=O,?,-17.0%,-16.0,-23.8,8.4%,-29.7%
COc1cc(/C=N/NC(=O)c2cccnc2)ccc1OS(=O)(=O)c1ccc(F)cc1,-1.4,20.6µM*,3.6,27.0,3.1%,?
CC(CC(=O)c1cccs1)CC(=O)c1cccs1,7.3,-6.1%,12.0,-7.2,-3.2%,-22.3%
CCC1CCCCN1CCCNC(=O)c1ccc(/C=C2/Sc3ccccc3NC2=O)cc1 (configuration not stated),11.3,3.66µM*,.,-1.5,3.1%,?
SMILES,Six1-Eya2 blk,TDP1 cell noCPT,CtBP-E1A inh,IL1B secr inh,TDP1 inh,DT40 TDP1 CPT
CC[C@]12c3[nH]c4ccc(OC)cc4c3CCN1C(=O)C(CC(=O)NCC13CC4CC(CC(C4)C1)C3)C[C@@H]2C(=O)N1CCN(C(=O)C2CC2)CC1 (some centres not stated),-1.3,?,1.1,-25.6,4.9%[56.1 µM],?
CCCCCCCCN1C(=O)[C@H](CC(=O)NCC23CC4CC(CC(C4)C2)C3)C[C@@]2(C(=O)OCC)CCCC=C12,0.9,18.4µM*,1.3,3.6,.,?
O=C1CSc2nc3ccccc3n21,7.0,1.1%,0.0,-0.4,-2.1%,-10.8%
O=c1c2ccccc2nnn1COc1ccc(F)cc1Cl,12.4,10.2%,9.0,0.0,-3.5%,3.0%
O=S1(=O)CCN(CCCc2ccccc2)CC1,22.8,-5.1%,0.0,-0.6,.,-0.4%
O=C(c1ccc(CSc2nc3ccncc3[nH]2)cc1)N1CCCCCC1,1.9,?,6.0,48.3,.,?
CCCCCCCCN1C(=O)[C@H](CC(=O)NCc2ccc(OC)c(OC)c2)C[C@@]2(C(=O)OC)CCCCC=C12,-14.3,20.6µM*,-13.0,-58.2*,.,?
COC(=O)c1ccc(C(NC(=O)OCc2ccccc2)/C(F)=C/[C@@H](C)C(=O)NCCN2CCOCC2)cc1 (some centres not stated),.,.,.,.,9.9%,.
Cc1ccccc1CNC(=O)c1ccc(-n2c(C)cc3c2CCCC3)cc1,.,?,.,.,5.0%,?
CN(C)c1ccc(/C=C/c2ccc3ccccc3n2)cc1,28.3,11.6µM*,.,27.5,5.5%,18.4µM*
COc1ccccc1C(=O)Nc1cc2c(cc1N1CCCCC1)n(C)c(=O)n2C,.,13µM*,.,.,-8.5%[12.3 µM],5.8µM*
CCNC(=O)C1(C)CCN(C(=O)c2cccc(OC(C)=O)c2C)C1 (configuration not stated),2.4,-23.1%,4.6,0.5,.,3.0%
C[C@@H]1CCCCO[C@H](CN(C)C(=O)Cc2ccccc2)[C@H](C)CN([C@@H](C)CO)C(=O)c2cc(NC(=O)Nc3ccc(F)cc3)ccc2O1,-14.5,-23.2%,-7.2,-29.4,.,23.1µM*
c1csc(-c2nc3nc4ccccc4nc3n2Cc2ccc3c(c2)OCO3)c1,5.7,?,16.8,?,2.3%,18.4µM*
COc1ccc(NC(=O)/C(C#N)=C/c2cc(C)n(-c3ccc(N4CCOCC4)c([N+](=O)[O-])c3)c2C)cc1,2.6,2.31µM*,15.7,-13.1,6.9%,3.66µM*
CC(C)(C)c1cc(Cl)c(O)c(NC(=S)NC(=O)c2cccnc2)c1,-0.6,6.51µM*,.,9.4,7.9%,4.61µM*
